# Assay results: ChEMBL document CHEMBL1157539, “Thousands of chemical starting points for antimalarial lead identification” (Nature, 2010)
# System: HepG2
# Experiment: GSK_TCMDC: Percent inhibition of human HepG2 cell line. Test compounds present at 10uM.
# Type: functional
row,SMILES,Inhibition [%]
1,Cc1nc2ccc(NC(=O)c3cc(S(=O)(=O)N(C)C)ccc3Cl)cc2s1,20
2,N#CCCN1CCN(Cc2cccc(-c3ccc(-c4nc5cc(F)ccc5[nH]4)cc3)c2)CC1.O=C(O)C(F)(F)F,18
3,COCC(=O)Nc1nc2ccccc2[nH]1,0
4,CCCCNc1cc(C)nc(NCc2ccccc2)n1,23
5,COc1ccc2nccc([C@@H](O)CN3CCC(NCc4nc5ccccc5s4)CC3)c2c1.O=C(O)C(=O)O,8
6,COc1ccc2cc(-c3nc(-c4c(Cl)cccc4Cl)[nH]c3-c3ccnc(NCCCN4CCN(C)CC4)c3)ccc2c1.O=C(O)C(F)(F)F,10
7,Cc1cc(Nc2ncc(C#N)c(Nc3ccccc3C(N)=O)n2)ccc1N1CCN(C)CC1.Cl,99
8,Oc1cc(Nc2ccnc3cc(I)ccc23)ccc1F,0
9,O=C(Nc1cccnc1)c1cn(-c2ccccc2)nc1-c1cccs1,3
10,CC(C)=CC1C(C(=O)n2c(=N)[nH]c3ccccc32)C1(C)C (stereo unspecified),16
11,COc1ccc(NC(=O)c2ccc(-c3ccc(-c4cccnc4)cc3)c(C)c2)cc1OCCN(C)C.Cl,24
12,CCOc1cc(C(=O)Nc2ccc3nc(N(CC)CC)cc(C)c3c2)cc(OCC)c1OCC,16
13,COc1cccc(O)c1CN1CCC2(CCCN(Cc3ccc(F)cc3)C2)C1 (stereo unspecified),21
14,Oc1ccc2nc(NCCCc3ccccc3)nc(NCCCc3ccccc3)c2c1,5
15,Cc1ccc(O)cc1Nc1ccnc2ccc(C(C)(C)C)cc12,6
16,Cc1cc2c(cc1C(F)(F)F)N(C(=O)Nc1cc(OCCN(C)C)cc(C(F)(F)F)c1)CC2.Cl,16
